PubChem BioAssay AID652010 (The Scripps Research Institute Molecular Screening Center, 2013)
In all, about 370,000 compounds went through this assay and about 4,100 (1.1%) were called active.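 Rule for the calls: active = inhibition above the mean over all tested compounds plus 3 SD (cut at about 3.6% in these data); inactive = the rest.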 This excerpt belongs to a sample that is enriched for actives.

Assay: relief of DAX-1 repression of SF-1 activity – cell-based, luminescence, SF-1 (NR5A1), full-length DAX-1, primary screen (AID 652010);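 note: 0% = DAX-1 cells with DMSO and 100% = cells lacking DAX-1 with DMSO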
Conditions: HEK293T StAR-luciferase reporter, SF-1/DAX-1 repression relief; at 6.8 µM; stronger effect = higher value

inhibition, inactive:
COc1cccc(Cn2cc(COC(=O)Nc3ccc(F)cc3)nn2)c1 -0.2%, COC(=O)c1cccc(Cn2ccc3ccc(-c4ccc5ccn(C(=O)c6ccccc6C)c5c4)cc32)c1 -1.7%, COc1ccc(-n2c(SCC(=O)Nc3ccc(C)c(Cl)c3)nc3ccccc3c2=O)cc1 -1.67%, COc1ccc(-c2onc(C)c2-c2ccc3c(c2)OCCO3)c(O)c1 -0.75%, C[C@H](O)[C@@H]1CN2CCc3ccc(-c4ccc5c(c4)OCO5)cc3[C@@H]2C[C@@H]1N(C)C(=O)C1CCCCC1 0.38%, COc1ccc(C(=O)NCCSc2ccccc2C)cc1 2.33%, CC[C@]12c3[nH]c4cc(CCC(=O)N(C)C)ccc4c3CCN1C(=O)[C@@H](CC(=O)NCc1ccco1)C[C@@H]2C(=O)N1CCN(C(=O)c2ccco2)CC1 0.22%, COc1cccc2cc(C(C)N(CCCN3CCOCC3)C(=O)Nc3ccc(Cl)cc3)oc12 (centres undefined) -0.37%, COc1ccc(C(=O)OCCN2CCN(C3CN(Cc4cn(Cc5ccccc5F)nn4)S(=O)(=O)C3)CC2)cc1OC (centres undefined) -2.65%, O=C(NCc1ccc(F)cc1)c1cc(C2CCCCN2C(=O)c2ccccn2)on1 (centres undefined) -1.23%, Cc1nnc(SC(C)C(=O)Nc2ccc(S(=O)(=O)NC3CCCCC3)cc2)s1 (centres undefined) 0.57%, O=C(COC(=O)c1ccc2ncsc2c1)Nc1ccc(Cl)cc1 -0.21%, O=C(COC(=O)Cc1ccccc1F)NCCc1ccccc1 1.4%, C=C(C)C1CC23C(=O)C4(C(=O)c5ccccc5)C[C@@]5(C)CCC(CC2C1(C)C)(C4=O)C35OC (some centres undefined) -0.55%, CN(Cc1ccccc1Cl)C(=O)C1CCC(=O)N(CCc2cccc(F)c2)C1 (centres undefined) 0.69%, Cc1cccc(C)c1NC(=O)c1ccc(CN2CCc3ccccc3C2)cc1 -0.37%, CC1CCCN(c2cccc3c2S(=O)(=O)N(Cc2ccc(F)cc2)[C@@H](C)[C@H](c2ccccc2)O3)C1 (some centres undefined) 1.64%, CCOc1ccccc1-c1cc(C(=O)N/N=C(\C)c2cccnc2)c2ccccc2n1 1.24%, Cc1cccc(NC(=O)c2cc3c(C)nn(-c4ccccc4)c3s2)c1 -0.95%, CC(NC(=O)COC(=O)CCC(=O)c1ccc(Cl)cc1)c1ccccc1 (centres undefined) -0.89%, COC(=O)Cc1nnn2c1[C@H](C)[C@H](c1ccccc1Br)OCC2 -0.78%, CCC(=O)Nc1ccc2c(c1)C(=O)N(C)[C@H]1CC[C@H](CC(=O)NCCOC)O[C@@H]1CO2 0.92%, Cc1ccc(C(=O)Nc2ccc3c(c2)OCCO3)cc1S(=O)(=O)N1CCOCC1 1.01%, Cc1ccccc1N1CCN(CC(=O)NCc2ccc(Cl)cc2)CC1 -0.26%, CCOC(=O)c1cc2c(nc1NC(=S)Nc1ccccc1)CC(C)(CC)OC2 (centres undefined) -0.51%, Cc1cnc(C(=O)OCC(=O)NCCCc2ccccc2)cn1 1.25%, COc1cc(OC)cc(-c2nc(=S)n3ccsc3n2)c1 -0.3%, COc1ccc(CN(CCN2CCOCC2)C(=O)c2ccc(C)cc2)cc1OC 1.29%, CCOC(=O)c1ccc(NC2Nc3cc(C)nn3S2)cc1 (centres undefined) -0.27%, N/C(=N\OC(=O)CC1CCCCC1)c1ccccc1 -0.16%, S=C1NC(c2ccccc2)=NCN1c1ccc(Br)cc1 0%, CC(C)CC(=O)NC(=S)NNC(=O)c1cccc([N+](=O)[O-])c1 -0.72%, Cc1cc(Br)ccc1NC(=S)NC1CCCC1 0.19%, C=CCn1c(SCC(N)=O)nnc1-c1ccccc1OC -0.12%, CCOC(=O)[C@@]12CN(C(=O)OC(C)(C)C)CC=C1N(Cc1ccc(OC)cc1)C(=O)[C@H]2CC(=O)NCc1ccc(OC)c(OC)c1 -0.16%, COC(=O)[C@]12C[C@H](CC(=O)N3CCN(C(=O)C4CC4)CC3)C(=O)N(CCC3=CCCCC3)C1=C[C@H](C(C)C)O[C@@H]2C1CC1 -0.81%, Cc1ccccc1NC(=O)Cn1nnc(-c2ccccc2F)n1 -0.11%, Nc1nc2c(ncn2[C@@H]2O[C@H](CNCc3ccc(OCCCN4CCOCC4)cc3)[C@@H](O)[C@H]2O)c(=O)[nH]1 1.17%, O=C(Nc1ccc(Br)cc1)OCCN1C(=O)CCC12CCC(c1ccccc1)CC2 (centres undefined) 0.27%, O=C(O)Cn1c(Cc2ccccc2)nc2ccccc21 0.13%, CC(=O)OCCN1CCCC12CCC(c1ccccc1)CC2 (centres undefined) -0.24%, O=C(NC1CCCCCC1)C1CCN(C(=O)c2ccc(Cl)cc2)CC1 -1.38%, Cc1ccc(S(=O)(=O)NCC(=O)Nc2ccc3c(c2)OCCO3)cc1 -0.38%, Cc1ccc(C)c(-n2ccnc2SCC(N)=O)c1 -0.07%, CCOC(=O)c1cccc(NC(=O)CN(C)S(=O)(=O)c2ccc(-c3cocn3)s2)c1 -0.38%, CN1CCCc2nc(-c3ccccc3)ccc21 1.43%, Cc1c[nH]c2cccc(-c3ccc(Cl)cc3)c12 -0.32%, C[C@H]1CCC/C=C/C(=O)c2c(O)cc(O)cc2CC(=O)O1 -6.29%, COC(=O)C1CN(CC(C)C)CCS(=O)(=O)N1Cc1ccc(C)cc1 (centres undefined) -0.97%, Cc1ccc(OCc2nnc(SC/C=C/c3ccccc3)n2Cc2ccco2)cc1 -0.46%, O=C(Nc1nonc1-c1ccc(Cl)cc1)c1ccco1 -0.6%, COC(=O)[C@]12C[C@H](CC(=O)N3CCOCC3)C(=O)N(Cc3ccc(Cl)cc3Cl)C1=C[C@H](COCc1ccccc1)O[C@@H]2C -0.57%, COc1ccc(NC(=O)CSCc2ccc([N+](=O)[O-])cc2)cc1OC 0.2%, Fc1ccccc1-c1cc2cc3c(cc2cn1)OCO3 1.9%, O=C(/C=C/c1ccccc1)Nc1nnc(SCC(=O)c2ccc3ccccc3c2)s1 0.17%, CCOC(=O)c1csc(NC(=O)C2CCCN(S(=O)(=O)c3ccc(Cl)s3)C2)n1 (centres undefined) -2.18%, N#Cc1c(NC(=O)c2ccc(N3CCOCC3)c([N+](=O)[O-])c2)sc2c1CCCC2 0.44%, Cn1c(-c2ccccc2)c[n+]2c1CCCCC2 0.1%, O=c1c2ccccc2nc2n1C(CSc1ccc(Cl)cc1)CN2 (centres undefined) 0.41%, C=CCN(C(=O)[C@@H](CCCC)[C@@H](O)c1ccc(Cl)cc1)c1ccccc1 -2.07%, O=C(Nc1ccc(S(=O)(=O)N2CCCCC2)cc1)c1cnccn1 0.17%, O=C(CSc1nc2ccccc2s1)NN=Cc1ccc(O)cc1O -0.65%, COC(=O)C1=C(C)N(Cc2ccc(C(F)(F)F)cc2)C(=NCc2ccc(C(F)(F)F)cc2)NC1c1cccc(Cl)c1 (centres undefined) 0.24%, O=S1(=O)c2ccc(Br)cc2-n2nncc2CN1Cc1cccc(Cl)c1 -0.73%, CC(C)(C)NC(=O)Cn1cnc2cc([N+](=O)[O-])ccc2c1=O 0.18%, Cc1cccc(NC(=O)COc2ccc(Br)cc2C)n1 2.42%, COc1ccc(-n2c(SCC(=O)Nc3ccccc3-c3ccccc3)nnc2-c2cccnc2)cc1 -1.84%, Cc1ccc(NC(=O)c2oc3ccccc3c2C)c([N+](=O)[O-])c1 0.06%, O=C(Nc1cccc(F)c1)[C@@H]1CCCN1 -0.32%, S=c1[nH]nc(/C=C/c2ccccc2)o1 -0.19%, Cc1nc2ccc(S(=O)(=O)N(C)CC(=O)NC(C)c3ccccc3)cc2s1 (centres undefined) -0.1%, O=C(CSc1nnc(CNC(=O)c2ccc(F)cc2)o1)Nc1ccc2c(c1)OCO2 -1.07%

inhibition, active:
Brc1ccc2nc(N3CCCC3)sc2c1 7.95%, Cc1ccc(-c2nc3ccc(Br)cn3c2Cc2ccccc2C(F)(F)F)cc1 7.12%, COc1ccc(N/N=C2/CCCCC2=O)cc1 4.31%, O=C(CCSc1ccccc1)N1CCN(c2ccccc2F)CC1 3.74%, Cc1nc2cc(NC(=O)Nc3cccc(F)c3)ccc2n1C 5.18%, CN(CC(=O)Nc1cccc(F)c1)C(=O)C1CC(=O)N(CCc2ccccc2)C1 (centres undefined) 4.19%, CC(C)c1ccc(C=NNc2ccc([N+](=O)[O-])cn2)cc1 4.69%, COC(=O)c1ccc(CNC(=O)c2ccc3oc(C(C)C)nc3c2)cc1 4.25%, CCOc1ccc2nc(C(=O)N3CCCC(C)C3)sc2c1 (centres undefined) 4.1%, CN(C(=O)c1cc2c(=O)n3ccccc3nc2s1)C1CCCCC1 8.94%, CCCNC(=O)C1CC(=O)N(c2ccc(OCc3ccccc3)cc2)C1 (centres undefined) 5.35%, Cc1ccc(-n2cc3ccc([N+](=O)[O-])cc3n2)cc1 4.78%, O=S(=O)(Nc1ccc2nc(N3CCOCC3)sc2c1)c1ccccc1 4.19%, O=C(Nc1cccc([N+](=O)[O-])c1)N1CCc2ccccc2C1 4.21%, Brc1ccc(C2CC(c3ccccc3)=Nc3ccccc3N2)cc1 (centres undefined) 3.86%, COC(=O)Nc1nc2ccc(C(=O)C3CC3)cc2[nH]1 7.48%, COc1ccc(CNC(=O)COc2ccccc2C(=O)c2cnn(-c3ccccc3)c2)cc1OC 4%
